Screening results from PubChem BioAssay.
CHX counter – counter-screen hit for Shiga toxin inhibitors, cycloheximide. cell reporter, cycloheximide protein synthesis inhibition counterscreen. max response, %. actives 12% (n = 300,000); in the data active means max response mostly above about 13%, no sharp cut-off; inactive means mostly below about 14%; further: read at 38.3 µM for the half of the compounds with a filed dose
Lassa entry inh – Lassa virus entry inhibition | Lassa virus pseudotype entry inhibition, cell reporter | Potency, µM (highest dose often 37.9 µM), actives largely listed as inhibitors | actives 1.2% (n = 300,000); calls by dose curve; tested in HEK293 cells; further: nearly all actives have a fitted effect of over 50% in size
Shiga toxin inh – Shiga toxin inhibition; Vero cells, Shiga toxin protein synthesis inhibition reporter; inhibition, % at 38.7 µM; actives 9.2% (n = 290,000); AID 2315; in the data active means inhibition mostly above about 28%, no sharp cut-off; inactive means mostly below about 43%
Marburg entry inh – Marburg virus entry inhibition; Marburg virus pseudotyped entry inhibition, cell reporter; Potency, µM (titrated, usually from 37.8 µM), hits mostly inhibitors; actives 1.8% (n = 300,000); calls by dose curve; tested in HEK293 cells
Of the large screens only hits and unclear results are named; the others gave an inactive call. Only some compounds are listed: those with a hit (about 12% of all), similar ones and a draw of the others.

O=C1CCCC/C1=C\Nc1ccc(Cl)cn1	CHX counter 27, Lassa entry inh inconclusive, Shiga toxin inh 61
O=c1c(O)c(-c2ccc(O[C@@H]3O[C@H](CO)[C@@H](O)[C@H](O)[C@H]3O)c(O)c2)oc2cc(O)cc(O)c12	none (no result: Lassa entry inh, Marburg entry inh)
O=S(=O)(c1ccc(NC(=S)NCCC(c2ccccc2)c2ccccc2)cc1)N1CCOCC1	Lassa entry inh 3.5µM, Marburg entry inh 10µM
CCOc1ccc(NC(=O)c2oc3ccccc3c2NC(=O)C(C)Oc2ccccc2)cc1 (centres undefined)	Marburg entry inh inconclusive (no result: CHX counter, Shiga toxin inh)
Cc1cccc(C(=O)Nc2cccc(C(=O)Nc3cc(C)ccn3)c2)c1	CHX counter 8.5 (no result: Lassa entry inh, Marburg entry inh)
C=CCNC(=S)N/N=C/c1ccc(-c2ccc(OC)cc2)o1	Lassa entry inh 1.8µM, Marburg entry inh inconclusive
Nc1c(-c2ccccc2)sc2ccc3ccccc3[n+]12	CHX counter 12 (no result: Lassa entry inh, Marburg entry inh)
CCCc1ccc(Oc2cc(Cl)nc(N)n2)cc1	CHX counter 16, Marburg entry inh inconclusive
Nc1c(C(=O)O)cnn1-c1ccc([N+](=O)[O-])cc1	none
Cc1ccc(-c2nc(-c3ccccn3)no2)cc1[N+](=O)[O-]	CHX counter 37, Shiga toxin inh 55 (no result: Lassa entry inh, Marburg entry inh)
CCOc1ccc(OCCOC(=O)CN2C(=O)NC3(CCCC3)C2=O)cc1	none (no result: CHX counter, Shiga toxin inh)
CCN1CCN(c2cc(C)c3cc(NC(=O)c4ccncc4)ccc3n2)CC1	none (no result: Lassa entry inh, Marburg entry inh)
Cc1cc(/C=N/NC(=O)c2nn(C)cc2Cl)c(C)n1-c1cccc(Br)c1	CHX counter 18, Marburg entry inh inconclusive
CCOc1cccc(C(=O)Nc2nccs2)c1	CHX counter 30, Shiga toxin inh 69
C/C(=N\N1CCN(c2ccccc2)CC1)c1ccco1	CHX counter 28, Shiga toxin inh active, Marburg entry inh inconclusive
CC1CCC(NC(=O)c2ccc3c(c2)N(Cc2cccc(Cl)c2)C(=O)c2ccccc2S3=O)CC1 (centres undefined)	none (no result: CHX counter, Shiga toxin inh, Marburg entry inh)
CC(C)NC(=O)c1ccc(C(C)C)cc1	CHX counter 18, Lassa entry inh inconclusive, Marburg entry inh inconclusive
CCOC(=O)C(=O)N1CCN(c2cc3c(cc2[N+](=O)[O-])n(C)c(=O)n3C)CC1	none
O=C(Nc1ccccc1O)c1nc(Cl)ccc1Cl	none
COc1ccccc1OCC(=O)Nc1nnc(C2CCCC2)s1	CHX counter 15 (no result: Lassa entry inh, Marburg entry inh)
O=C(CNC(=O)c1ccccc1F)NCCOc1cccc(Cl)c1Cl	none
CSC1(SC2=NCCN2)SC2(NCCN2)S1	Marburg entry inh 10µM (no result: CHX counter, Shiga toxin inh)
CCCN1CCC(=O)N([C@H](CSc2ccc(Br)cc2)c2ccccc2)CC1	CHX counter 35 (no result: Lassa entry inh, Marburg entry inh)
CC1=C(C(=O)Nc2cccnc2)C(c2ccccc2)n2nc(SCc3ccccc3Cl)nc2N1 (centres undefined)	Marburg entry inh inconclusive (no result: CHX counter, Shiga toxin inh)
O=C(CCC(=O)N1CCCC1)Nc1ccc(Cl)c(Cl)c1	none
CC(=O)c1ccc(NC(=S)NCCc2ccccn2)cc1	CHX counter 43, Lassa entry inh inconclusive, Shiga toxin inh 21, Marburg entry inh inconclusive
CCOc1ccc(N=Nc2ccc(O)c3ncccc23)cc1	Marburg entry inh inconclusive
Cc1ccc(-n2cc(CN3CCN(Cc4nccn4C)CC3)c(-c3ccc(F)cc3)n2)cc1	CHX counter 15 (no result: Lassa entry inh, Marburg entry inh)
NCCNC(=O)c1c(O)c2cccc3c2n(c1=O)CCC3	Marburg entry inh 10µM
Cc1ccc([C@@H]2[C@@H]3C(=O)N(c4ccccc4)C(=O)[C@@H]3[C@]3(C)C(=O)N(Cc4ccc(-c5ccccc5)cc4)CC(=O)N23)o1	none (no result: Lassa entry inh, Marburg entry inh)
NC(N)=NN=C(c1ccc(F)cc1)c1ccc(C(F)(F)F)cc1	Lassa entry inh 10µM, Marburg entry inh inconclusive (no result: CHX counter, Shiga toxin inh)
N#Cc1cc(C#N)c(N2CCN(c3ccccn3)CC2)nc1N	CHX counter 44, Shiga toxin inh 60, Marburg entry inh inconclusive
CC(NC(=O)CCSCc1ccccc1F)c1ccccc1 (centres undefined)	CHX counter 57.6, Lassa entry inh inconclusive, Shiga toxin inh 64.6
CC(C)[C@@H]1Cc2c(C#N)c(N)n(C)c(=S)c2CO1	none (no result: CHX counter, Lassa entry inh, Shiga toxin inh)
Cc1c(C(=O)N/N=C/c2ccc(N3CCOCC3)cc2)nc2ccccn12	none
COc1cccc(C(=O)Nc2ccc(NC(C)=O)cc2)c1	CHX counter 28.4, Marburg entry inh inconclusive
CCN(CC)S(=O)(=O)c1cc(C(=O)OCC(=O)Nc2cccc(C)c2C)ccc1F	Marburg entry inh inconclusive
O=C(NCCNC(=O)c1ccco1)c1ccco1	none
CCC(C)c1ccc(S(=O)(=O)N2CCN(C(C)C(=O)NC3CCCC3)CC2)cc1 (centres undefined)	Lassa entry inh 2.8µM (no result: CHX counter, Shiga toxin inh)
Fc1ccccc1OCCCCCN1CCCC1	Marburg entry inh inconclusive
O=C1CSC2(C(=O)N(Cc3ccccc3F)c3ccccc32)N1c1ccc(F)cc1 (centres undefined)	none (no result: CHX counter, Shiga toxin inh, Marburg entry inh)
COc1ccc(/C=C2\CCn3c2nc2cc(C(=O)O)ccc2c3=O)cc1OC	none
CCc1ccc(OCC(=O)N2c3ccccc3CCc3ccccc32)cc1	Lassa entry inh inconclusive, Marburg entry inh inconclusive
Cc1ccc(F)cc1NC(=O)CSc1nnc(CNC(=O)c2ccco2)n1C	none (no result: CHX counter, Shiga toxin inh)
O=C(N/N=C/c1ccc(-c2ccccc2[N+](=O)[O-])o1)[C@H]1C[C@@H]1c1ccccc1	CHX counter 31, Lassa entry inh 0.82µM, Shiga toxin inh active, Marburg entry inh inconclusive
CCOc1ccc(N2CC(C(=O)NC3CCCC3)CC2=O)cc1 (centres undefined)	none
Cc1cccc(/C=N/NC(=O)c2ccc(NC(=O)c3ccc(F)cc3)cc2)n1	none
CCC(=O)Nc1nc(-c2ccc3c(c2)CC(C)N3S(C)(=O)=O)cs1 (centres undefined)	CHX counter 26, Marburg entry inh inconclusive
O=C1CC2(CCN(C(=O)COc3ccc(Cl)cc3)CC2)Oc2ccccc21	Lassa entry inh inconclusive (no result: CHX counter, Shiga toxin inh)
CC(C)(C)c1[nH]nc2c1C(Cc1ccccc1)C(C#N)=C(N)O2 (centres undefined)	Marburg entry inh inconclusive
Cn1c(=O)c2c(nc(NCC3CCCC(CN)C3)n2Cc2ccc(Cl)cc2Cl)n(C)c1=O (centres undefined)	none (no result: Lassa entry inh, Marburg entry inh)
Cc1ccc(-c2ccnc(-c3ccc(O)cc3)n2)cc1	CHX counter 31.5, Shiga toxin inh 80.1
Nc1nnc(SCCCC(=O)c2ccccc2)s1	CHX counter 23 (no result: Lassa entry inh)
CCOc1ccc(CNCc2c(C(=O)O)n(Cc3ccccc3F)c3cc(OC)ccc23)cc1	none (no result: CHX counter, Shiga toxin inh, Marburg entry inh)
CCN1C(=NCCCOC(C)C)NC(c2ccccc2)C(C(=O)OC)=C1C (centres undefined)	Lassa entry inh inconclusive (no result: CHX counter, Shiga toxin inh)
O=C1c2cccc3c(O)ccc(c23)C(=O)N1Cc1ccccc1	none
Cc1nc2c(c(C)nn2-c2ccccc2)c(C)c1CCC(=O)Nc1ccccc1	none (no result: CHX counter, Shiga toxin inh)
CCCCNC(=O)CCCn1c(=O)c2ccccc2n(Cc2ccc(Cl)cc2)c1=O	none (no result: CHX counter, Shiga toxin inh)
COc1ccc2ccc(O)c(CN(C)CC(=O)Nc3ccccc3C(F)(F)F)c2c1	none
CCOC(=S)SCC(=O)Nc1ncc(C)s1	CHX counter 39, Shiga toxin inh 68, Marburg entry inh inconclusive
c1ccc(-c2csc(NC3CCCCC3)n2)cc1	CHX counter 56, Lassa entry inh inconclusive, Shiga toxin inh 148, Marburg entry inh inconclusive
O=C(NC(=S)Nc1ccccc1[N+](=O)[O-])c1ccccc1	CHX counter 45, Shiga toxin inh 96, Marburg entry inh inconclusive
CC(=O)Nc1ccc(Nc2nc(C(F)(F)F)nc3c2nnn3Cc2ccccc2Cl)cc1	none
Cc1cc(C)cc(NS(=O)(=O)c2ccc(NC(=S)NC(=O)c3cccs3)cc2)c1	Lassa entry inh 14µM, Marburg entry inh 12µM
O=C(NC(=S)Nc1cccc2[nH]ncc12)c1ccccc1	CHX counter 36, Shiga toxin inh 58, Marburg entry inh inconclusive
COc1cccc(OC)c1C(=O)Nc1ccc(C(=O)c2ccncc2)cc1	none (no result: CHX counter, Shiga toxin inh)
CCC1=C/C(=C/c2sc3ccccc3[n+]2CC)CC(C)(C)C1	none
C=CCN1C(=O)/C(=C\c2ccc(OC(=O)c3ccco3)c(OC)c2)SC1=S	CHX counter 27 (no result: Lassa entry inh, Marburg entry inh)
